Test results taken from ChEMBL document CHEMBL3988442, “University of Dundee, Small-Polar-MMV Screening Library” (2021).
For some assays here: Entries with a potency or affinity are not part of this list.

Assays:
Design in all cases: scale not given: direction of the effect not stated beside the values
[1] = target: Protein translocase subunit SecA (Escherichia coli (strain K12)) (UniProt P10408); experiment: Assay to Identify E. coli SecA ATPase Inhibitors; type: functional; settings: 30 µM
[2] = target: T1, Ubiquitin-activating enzyme e1, putative (Leishmania donovani (strain BPK282A1)) (UniProt E9BSI1); experiment: Leishmania donovani Ubiquitin Activating Enzyme (LdE1); type: functional; settings: 30 µM
T1 sequence (whole entry): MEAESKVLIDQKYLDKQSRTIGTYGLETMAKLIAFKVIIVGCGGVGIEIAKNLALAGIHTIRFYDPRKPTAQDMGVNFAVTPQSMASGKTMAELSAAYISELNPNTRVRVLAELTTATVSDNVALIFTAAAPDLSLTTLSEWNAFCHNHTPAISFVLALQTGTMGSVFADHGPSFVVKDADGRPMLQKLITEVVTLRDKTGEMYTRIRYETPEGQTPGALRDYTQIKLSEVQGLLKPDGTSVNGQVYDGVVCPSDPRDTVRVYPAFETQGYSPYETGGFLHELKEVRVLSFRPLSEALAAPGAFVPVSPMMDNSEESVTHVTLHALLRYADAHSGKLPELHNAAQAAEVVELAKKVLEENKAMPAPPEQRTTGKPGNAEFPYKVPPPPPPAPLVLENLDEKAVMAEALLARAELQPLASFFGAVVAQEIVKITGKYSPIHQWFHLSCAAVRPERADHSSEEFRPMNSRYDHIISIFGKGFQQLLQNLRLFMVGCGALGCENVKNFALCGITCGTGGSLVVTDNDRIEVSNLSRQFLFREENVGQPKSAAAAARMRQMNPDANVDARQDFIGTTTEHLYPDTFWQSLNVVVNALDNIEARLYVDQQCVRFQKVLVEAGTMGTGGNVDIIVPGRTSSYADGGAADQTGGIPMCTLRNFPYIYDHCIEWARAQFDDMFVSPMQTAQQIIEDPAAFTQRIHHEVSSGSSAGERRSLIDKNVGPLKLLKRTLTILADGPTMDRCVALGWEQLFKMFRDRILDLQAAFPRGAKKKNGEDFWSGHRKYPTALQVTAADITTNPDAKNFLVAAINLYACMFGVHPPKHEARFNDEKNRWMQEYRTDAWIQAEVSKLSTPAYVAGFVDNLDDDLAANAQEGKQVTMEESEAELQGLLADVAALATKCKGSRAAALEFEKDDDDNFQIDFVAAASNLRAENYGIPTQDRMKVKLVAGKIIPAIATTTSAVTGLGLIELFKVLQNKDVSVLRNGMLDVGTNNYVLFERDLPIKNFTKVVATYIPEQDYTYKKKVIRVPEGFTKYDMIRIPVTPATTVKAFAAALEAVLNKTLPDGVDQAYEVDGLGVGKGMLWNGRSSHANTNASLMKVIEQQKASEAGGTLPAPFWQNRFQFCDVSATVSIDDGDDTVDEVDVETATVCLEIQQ

[3] = target: AMP-activated protein kinase, AMPK (Homo sapiens) (UniProt P54646+O43741+P54619+Q9UGJ0+Q9Y478+Q13131+Q9UGI9); experiment: AMP-dependent Kinase enzyme assay. An in vitro enzyme assay that detects ADP turnover that is directly proportional to AMPK activity. This uses naive AMPK that is activated during the assay with MK-8722; type: functional; settings: 30 µM
[4] = target: Sialic acid-binding Ig-like lectin 9 (Homo sapiens) (UniProt Q9Y336); experiment: Hs-Siglec9 ALPHAscreen SOP 20170721; settings: 10 µM
Sequence of Sialic acid-binding Ig-like lectin 9 (Homo sapiens) (Q9Y336 whole entry): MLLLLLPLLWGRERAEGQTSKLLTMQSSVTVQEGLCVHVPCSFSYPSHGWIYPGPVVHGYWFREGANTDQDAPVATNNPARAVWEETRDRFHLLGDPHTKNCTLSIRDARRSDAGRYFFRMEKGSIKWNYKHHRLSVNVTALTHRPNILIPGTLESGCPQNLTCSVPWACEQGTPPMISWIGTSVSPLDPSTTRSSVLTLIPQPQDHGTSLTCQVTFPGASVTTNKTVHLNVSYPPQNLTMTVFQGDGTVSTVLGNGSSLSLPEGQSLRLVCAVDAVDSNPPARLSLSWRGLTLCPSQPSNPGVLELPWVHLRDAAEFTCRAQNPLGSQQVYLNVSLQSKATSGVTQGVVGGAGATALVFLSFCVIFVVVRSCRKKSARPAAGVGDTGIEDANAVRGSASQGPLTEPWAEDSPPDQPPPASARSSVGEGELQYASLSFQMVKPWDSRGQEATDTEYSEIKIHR

Trypanosoma cruzi = experiment: Trypanosoma cruzi phosphomannomutase and mannose-1-phosphate guanylyltransferase assay; type: functional; settings: 10 µM
[5] = target: T2, Arginase-2, mitochondrial (Homo sapiens) (UniProt P78540); experiment: in vitro enzyme assay to detect the production of urea directly proportional to the activity of Arginase II; type: functional; settings: 33.3 µM; also: in the data most compounds retested in dose-response had high values
T2 sequence (whole entry): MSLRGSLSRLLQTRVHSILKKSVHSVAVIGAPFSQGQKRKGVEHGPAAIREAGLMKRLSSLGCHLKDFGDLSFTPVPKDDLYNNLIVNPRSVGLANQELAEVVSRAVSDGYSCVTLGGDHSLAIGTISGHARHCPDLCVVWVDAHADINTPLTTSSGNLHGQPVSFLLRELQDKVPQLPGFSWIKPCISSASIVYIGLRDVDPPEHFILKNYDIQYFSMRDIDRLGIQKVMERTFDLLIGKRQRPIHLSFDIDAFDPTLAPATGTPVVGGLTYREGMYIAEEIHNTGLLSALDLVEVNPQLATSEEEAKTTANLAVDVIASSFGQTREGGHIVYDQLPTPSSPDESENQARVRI

[6] = target: T3, Proteasome subunit beta (Trypanosoma cruzi) (UniProt O96673); experiment: Trypanosoma cruzi proteasome chymotrypsin-like activity (TcProtChymo) assay.; also: in the data most compounds retested in dose-response had high values; type: functional; settings: 9.37 µM
T3 sequence (whole entry): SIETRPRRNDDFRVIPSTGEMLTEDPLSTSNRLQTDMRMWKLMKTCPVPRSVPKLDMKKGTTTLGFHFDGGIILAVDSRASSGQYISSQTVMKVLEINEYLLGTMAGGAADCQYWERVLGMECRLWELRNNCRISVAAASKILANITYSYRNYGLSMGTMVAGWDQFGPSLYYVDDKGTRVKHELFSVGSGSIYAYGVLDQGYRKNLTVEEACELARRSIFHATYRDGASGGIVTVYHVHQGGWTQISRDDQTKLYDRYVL

Homo sapiens = species on record: Homo sapiens; experiment: To identify inhibition of the IFN signalling (Jak-Stat) pathway via expression of an eGFP reporter gene under the control of an IFN-stimulated response element (ISRE) containing MxA promoter.; type: functional; settings: 30 µM
[7] = target: T4, Tyrosyl-tRNA synthetase, putative (Trypanosoma cruzi (strain CL Brener)) (UniProt Q4DSP6); experiment: Trypanosoma cruzi tyrosyl tRNA synthetase (TcYRS) _High Tyrosine SOP; type: functional; settings: 30 µM; also: in the data most compounds retested in dose-response had high values
T4 sequence (whole entry): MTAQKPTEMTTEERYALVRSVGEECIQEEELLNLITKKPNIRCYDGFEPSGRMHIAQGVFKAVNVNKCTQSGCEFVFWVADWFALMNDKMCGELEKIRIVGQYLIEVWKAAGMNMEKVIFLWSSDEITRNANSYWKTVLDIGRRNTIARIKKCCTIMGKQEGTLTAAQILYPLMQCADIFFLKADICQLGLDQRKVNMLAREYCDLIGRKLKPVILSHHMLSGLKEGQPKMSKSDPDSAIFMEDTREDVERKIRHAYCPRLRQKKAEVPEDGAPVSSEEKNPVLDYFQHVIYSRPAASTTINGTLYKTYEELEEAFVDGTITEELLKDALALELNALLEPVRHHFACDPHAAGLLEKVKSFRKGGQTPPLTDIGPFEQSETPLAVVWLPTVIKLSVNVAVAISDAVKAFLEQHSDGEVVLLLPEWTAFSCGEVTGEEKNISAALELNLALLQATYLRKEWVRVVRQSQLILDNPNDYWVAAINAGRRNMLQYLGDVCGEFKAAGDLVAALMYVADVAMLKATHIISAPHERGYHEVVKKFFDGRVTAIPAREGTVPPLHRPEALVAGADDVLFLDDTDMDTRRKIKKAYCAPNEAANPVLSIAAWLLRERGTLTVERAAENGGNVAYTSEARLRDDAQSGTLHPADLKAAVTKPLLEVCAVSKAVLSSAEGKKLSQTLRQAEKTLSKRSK

[8] = target: T4, Tyrosyl-tRNA synthetase, putative (Trypanosoma cruzi (strain CL Brener)); experiment: Trypanosoma cruzi tyrosyl tRNA synthetase (TcYRS) SOP; type: functional; settings: 30 µM
[9] = target: Chromo domain-containing protein 1 (Saccharomyces cerevisiae (strain ATCC 204508 / S288c) (Baker's yeast)) (UniProt P32657); experiment: ScCHD-1 Enzyme Inhibition Assay; type: functional; settings: 30 µM; also: in the data most compounds retested in dose-response had high values
Sequence of Chromo domain-containing protein 1 (Saccharomyces cerevisiae (strain ATCC 204508 / S288c) (Baker's yeast)) (P32657 whole entry, the tested form may be a part): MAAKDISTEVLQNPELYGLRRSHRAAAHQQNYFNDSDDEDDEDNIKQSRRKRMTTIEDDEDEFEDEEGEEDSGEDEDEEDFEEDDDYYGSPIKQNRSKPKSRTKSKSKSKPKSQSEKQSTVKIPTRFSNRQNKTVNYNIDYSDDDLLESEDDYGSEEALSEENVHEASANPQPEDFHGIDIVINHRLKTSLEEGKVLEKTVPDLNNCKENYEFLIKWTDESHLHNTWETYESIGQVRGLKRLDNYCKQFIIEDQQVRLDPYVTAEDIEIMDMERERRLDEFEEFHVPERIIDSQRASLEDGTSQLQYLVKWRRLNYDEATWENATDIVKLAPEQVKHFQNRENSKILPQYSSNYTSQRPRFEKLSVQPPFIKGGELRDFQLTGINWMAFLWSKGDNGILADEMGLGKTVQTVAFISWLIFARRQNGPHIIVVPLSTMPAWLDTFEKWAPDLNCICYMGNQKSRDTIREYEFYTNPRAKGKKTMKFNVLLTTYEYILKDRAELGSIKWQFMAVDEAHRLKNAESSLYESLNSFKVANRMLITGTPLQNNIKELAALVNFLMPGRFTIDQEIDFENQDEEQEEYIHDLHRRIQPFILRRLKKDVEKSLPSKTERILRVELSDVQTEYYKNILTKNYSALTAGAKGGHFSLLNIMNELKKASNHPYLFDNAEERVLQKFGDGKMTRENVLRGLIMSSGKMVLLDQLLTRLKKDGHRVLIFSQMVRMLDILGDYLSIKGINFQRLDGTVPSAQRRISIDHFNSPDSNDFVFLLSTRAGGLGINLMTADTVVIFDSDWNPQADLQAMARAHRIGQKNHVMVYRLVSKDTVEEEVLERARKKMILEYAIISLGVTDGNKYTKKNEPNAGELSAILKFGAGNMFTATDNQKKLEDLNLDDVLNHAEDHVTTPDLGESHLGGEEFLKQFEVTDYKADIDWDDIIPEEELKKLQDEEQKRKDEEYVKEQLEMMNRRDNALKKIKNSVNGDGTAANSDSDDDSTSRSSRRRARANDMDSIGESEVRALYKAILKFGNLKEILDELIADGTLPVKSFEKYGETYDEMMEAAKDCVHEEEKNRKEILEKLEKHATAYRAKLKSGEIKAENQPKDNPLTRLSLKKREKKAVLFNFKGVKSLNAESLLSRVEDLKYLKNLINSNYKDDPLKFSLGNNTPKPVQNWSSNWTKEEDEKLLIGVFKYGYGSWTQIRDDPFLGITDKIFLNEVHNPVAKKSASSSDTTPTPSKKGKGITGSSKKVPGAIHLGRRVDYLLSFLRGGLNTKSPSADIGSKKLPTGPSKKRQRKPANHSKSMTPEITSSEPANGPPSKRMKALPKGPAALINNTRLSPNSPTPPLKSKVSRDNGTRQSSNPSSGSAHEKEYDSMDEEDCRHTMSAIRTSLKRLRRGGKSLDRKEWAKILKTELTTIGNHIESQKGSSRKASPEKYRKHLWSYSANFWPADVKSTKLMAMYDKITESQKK

Sequence of Protein translocase subunit SecA (Escherichia coli (strain K12)) (P10408 whole entry): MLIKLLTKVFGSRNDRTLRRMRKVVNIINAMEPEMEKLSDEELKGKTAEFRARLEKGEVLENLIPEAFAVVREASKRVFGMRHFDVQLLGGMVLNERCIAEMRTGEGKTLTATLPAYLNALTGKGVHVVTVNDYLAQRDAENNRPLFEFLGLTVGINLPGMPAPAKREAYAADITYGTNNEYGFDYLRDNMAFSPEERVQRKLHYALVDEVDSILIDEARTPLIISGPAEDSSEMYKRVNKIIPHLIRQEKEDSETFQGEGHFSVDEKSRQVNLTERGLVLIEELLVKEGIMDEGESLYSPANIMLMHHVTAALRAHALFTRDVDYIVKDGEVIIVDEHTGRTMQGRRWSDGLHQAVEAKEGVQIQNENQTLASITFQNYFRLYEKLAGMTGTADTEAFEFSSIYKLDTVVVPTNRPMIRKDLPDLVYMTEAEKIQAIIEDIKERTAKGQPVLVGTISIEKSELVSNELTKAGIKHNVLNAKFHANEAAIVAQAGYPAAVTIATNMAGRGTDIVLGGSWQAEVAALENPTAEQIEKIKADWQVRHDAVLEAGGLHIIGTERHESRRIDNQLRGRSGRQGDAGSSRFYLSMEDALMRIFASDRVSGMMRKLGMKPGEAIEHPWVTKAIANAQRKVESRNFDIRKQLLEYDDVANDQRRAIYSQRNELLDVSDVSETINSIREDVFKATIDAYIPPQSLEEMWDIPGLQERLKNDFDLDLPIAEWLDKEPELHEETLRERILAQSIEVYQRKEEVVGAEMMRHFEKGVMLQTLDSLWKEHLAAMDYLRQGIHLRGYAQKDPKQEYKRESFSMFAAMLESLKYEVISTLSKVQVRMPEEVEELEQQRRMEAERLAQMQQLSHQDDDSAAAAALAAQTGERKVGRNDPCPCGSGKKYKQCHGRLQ

## Cc1cnccc1CN1C[C@@H](O)[C@H](Oc2cccc(F)c2)C1
[1]
  Percent Effect: -3.16%
[2]
  Percent Effect: 1.35%
[3]
  Percent Effect: 10%
[4]
  Percent Effect: 2.32%
Trypanosoma cruzi
  Percent Effect: 3.36%
[5]
  Percent Effect: 0.696%
[6]
  Percent Effect: 4.37%
Homo sapiens
  Percent Effect: 16.3%
[7]
  Percent Effect: 0%
[8]
  Percent Effect: 1.3%
[9]
  Percent Effect: -22.9%

## COCCC(=O)N1CCN(C)c2ncccc2C1
[1]
  Percent Effect: -4.6%
[2]
  Percent Effect: 2.6%
[3]
  Percent Effect: 1%
[4]
  Percent Effect: 7.83%
Trypanosoma cruzi
  Percent Effect: -2.06%
[5]
  Percent Effect: -1.38%
[6]
  Percent Effect: 3.83%
Homo sapiens
  Percent Effect: 2.13%
[7]
  Percent Effect: 5.38%
[8]
  Percent Effect: 6.17%
[9]
  Percent Effect: 2.1%

## c1cnn(CCNCc2nnc(C3CC3)o2)c1
[1]
  Percent Effect: -2.66%
[2]
  Percent Effect: 27.9%
[3]
  Percent Effect: -5.53%
[4]
  Percent Effect: -12.3%
Trypanosoma cruzi
  Percent Effect: 1.42%
[5]
  Percent Effect: -2.66%
[6]
  Percent Effect: 9.91%
Homo sapiens
  Percent Effect: 11.1%
[7]
  Percent Effect: 7.39%
[8]
  Percent Effect: 24.1%
[9]
  Percent Effect: -13.5%

## O=C1CC(c2cccnc2)c2c(c(C(=O)O)cn2-c2ccccc2)N1 (stereo not given)
[1]
  Percent Effect: -3.57%
[2]
  Percent Effect: 6.67%
[3]
  Percent Effect: -32.4%
[4]
  Percent Effect: -0.792%
Trypanosoma cruzi
  Percent Effect: -3.14%
[5]
  Percent Effect: 6.16%
[6]
  Percent Effect: 14.6%
Homo sapiens
  Percent Effect: 11.4%
[7]
  Percent Effect: 3.17%
[8]
  Percent Effect: 10.3%
[9]
  Percent Effect: -8.81%

## COCCN1C(=O)C[C@H]2[C@H]1CCN2Cc1cccc(C#N)c1
[1]
  Percent Effect: -2.88%
[2]
  Percent Effect: 2.67%
[3]
  Percent Effect: 7.27%
[4]
  Percent Effect: -1.09%
Trypanosoma cruzi
  Percent Effect: -2.95%
[5]
  Percent Effect: 3.03%
[6]
  Percent Effect: 5.9%
Homo sapiens
  Percent Effect: 6.32%
[7]
  Percent Effect: 1.06%
[8]
  Percent Effect: 1.28%
[9]
  Percent Effect: 1.66%

## CCC1CN(CC(=O)Nc2sccc2C#N)CCO1 (stereo not given)
[1]
  Percent Effect: -4.43%
[2]
  Percent Effect: -13.2%
[3]
  Percent Effect: -2.5%
[4]
  Percent Effect: 2.86%
Trypanosoma cruzi
  Percent Effect: 0.376%
[5]
  Percent Effect: 0%
[6]
  Percent Effect: 8.19%
Homo sapiens
  Percent Effect: -2.35%
[7]
  Percent Effect: 4.41%
[8]
  Percent Effect: 9.76%
[9]
  Percent Effect: -9.42%

## CCOCCC(=O)N1CCCC(c2ncc[nH]2)C1 (stereo not given)
[1]
  Percent Effect: -3.07%
[2]
  Percent Effect: 2.74%
[3]
  Percent Effect: -7.86%
[4]
  Percent Effect: -2.18%
Trypanosoma cruzi
  Percent Effect: -5.29%
[5]
  Percent Effect: 6.36%
[6]
  Percent Effect: 4.97%
Homo sapiens
  Percent Effect: 11.3%
[7]
  Percent Effect: 2.15%
[8]
  Percent Effect: 7.5%
[9]
  Percent Effect: -0.879%

## CNCC(=O)N1CCCC(c2nccnc2Oc2cccc(F)c2)C1 (stereo not given)
[1]
  Percent Effect: -7.42%
[2]
  Percent Effect: 10.7%
[3]
  Percent Effect: 10%
[4]
  Percent Effect: -1.6%
Trypanosoma cruzi
  Percent Effect: -3.74%
[5]
  Percent Effect: -3.03%
[6]
  Percent Effect: 9.25%
Homo sapiens
  Percent Effect: 11.8%
[7]
  Percent Effect: 3.19%
[8]
  Percent Effect: 3.85%
[9]
  Percent Effect: -4.73%

## CN1CCN(C(=O)c2cncc(CC3CCCN(C)C3)c2)CC1 (stereo not given)
[1]
  Percent Effect: -3.41%
[2]
  Percent Effect: 9.46%
[3]
  Percent Effect: 5.47%
[4]
  Percent Effect: 12%
Trypanosoma cruzi
  Percent Effect: -8.3%
[5]
  Percent Effect: -7.66%
[6]
  Percent Effect: 12%
Homo sapiens
  Percent Effect: 15.9%
[7]
  Percent Effect: 1.07%
[8]
  Percent Effect: 1.3%
[9]
  Percent Effect: -9.97%

## CCOCCNc1nc(C2CCCC2)nc2c1cnn2C
[1]
  Percent Effect: -4.35%
[2]
  Percent Effect: 2.74%
[3]
  Percent Effect: 6.03%
[4]
  Percent Effect: -4.4%
Trypanosoma cruzi
  Percent Effect: 0.588%
[5]
  Percent Effect: 2.73%
[6]
  Percent Effect: 1.6%
Homo sapiens
  Percent Effect: 17.1%
[7]
  Percent Effect: 1.07%
[8]
  Percent Effect: 5%
[9]
  Percent Effect: 2.02%
